In the library only some 8.1% were active in any assay of this set; here they are far more common.
Epigenetic reg = derepresses silenced GFP reporter in murine cells. murine LDR cells, GFP reporter derepression, 30 h. 280,000 tested, 0.2% active. Potency, µM (doses to about 53.9 µM), usual class: activators. AID 1865; note: nearly all actives have a fitted effect of over 60% in size
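Murine LDR cells bearing a silenced CMV-driven GFP reporter were exposed to compound for 30 h at 37 C. After PBS washes, GFP-positive cells (20-120 um objects) counted by laser-scanning microplate cytometry.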
Sfp inh = blocks B. subtilis Sfp PPTase activity | Biochemical Sfp PPTase activity, qHTS | Potency, µM, usual class: inhibitors | 310,000 tested, 3.5% active;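 note: the enzyme is Sfp with the accession as filed and its product quenches rhodamine fluorescence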
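Sfp 15 nM + cpd, 15 min RT; start w/ rhodamine-CoA 5 uM, BHQ-2-YbbR 12.5 uM (final); 50 mM Hepes pH 7.6, 10 mM MgCl2, 0.01% NP-40, 0.01% BSA; read 525/598 nm at 0 and 30 min.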
ClpP mod = qHTS Assay for Activators of ClpP | purified B. subtilis ClpP, FRET peptide cleavage, 20 min | 340,000 tested, 1.9% active | AID 651965, 2013 | Potency, µM (series often up to 57.5 µM); active = well fitted falling curve with a large enough effect; inconclusive = small, poorly fitted or top-dose-only effect; inactive = no such curve, though single readings can be large or run the other way; note: the source files actives as falling curves though it sought activators and does not explain the sign; nearly all actives have a fitted effect of over 65% in size
Target sequence (P80244 whole entry, looked up): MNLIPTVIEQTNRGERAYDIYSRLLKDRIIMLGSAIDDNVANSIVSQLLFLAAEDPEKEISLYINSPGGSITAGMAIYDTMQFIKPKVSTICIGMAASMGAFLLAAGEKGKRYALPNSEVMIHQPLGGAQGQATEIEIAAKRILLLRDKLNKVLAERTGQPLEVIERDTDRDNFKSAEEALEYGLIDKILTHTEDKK
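FRET quenching reversal measured ClpP activation: 10 microg/mL B. subtilis ClpP at pH 8 with the FRET-FV decapeptide, read at 430 nm after 320 nm excitation. The 20-min minus 0-min signal was scaled between DMSO/no-enzyme wells and ADEP (5.8 microM final).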
RORg inh = blocks mouse ROR gamma transcriptional activity; 310,000 tested, 5.4% active; AID 2551; P51450; Potency, µM (series often up to 53.6 µM), hits mostly inhibitors; Drosophila S2 Gal4-RORgamma UAS-luciferase reporter, 20 h; note: nearly all actives have a fitted effect of over 60% in size
Target sequence (P51450 whole entry, looked up, the tested form may be a part): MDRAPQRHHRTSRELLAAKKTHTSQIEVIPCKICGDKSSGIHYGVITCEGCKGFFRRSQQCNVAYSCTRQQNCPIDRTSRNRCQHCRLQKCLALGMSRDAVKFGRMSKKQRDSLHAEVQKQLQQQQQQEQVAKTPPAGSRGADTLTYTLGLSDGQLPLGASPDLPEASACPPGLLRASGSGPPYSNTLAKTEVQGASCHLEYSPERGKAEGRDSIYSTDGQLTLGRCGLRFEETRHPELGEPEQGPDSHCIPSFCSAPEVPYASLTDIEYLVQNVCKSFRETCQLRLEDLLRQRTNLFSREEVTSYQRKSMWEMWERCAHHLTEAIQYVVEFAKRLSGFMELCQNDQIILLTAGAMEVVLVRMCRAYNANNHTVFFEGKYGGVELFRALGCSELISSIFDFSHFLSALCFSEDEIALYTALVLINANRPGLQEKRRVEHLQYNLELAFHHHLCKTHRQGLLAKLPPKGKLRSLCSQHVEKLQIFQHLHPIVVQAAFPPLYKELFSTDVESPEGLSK
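Drosophila S2 cells stably expressing Gal4-DBD/mouse RORγ fusion under metallothionein promoter plus UAS-luciferase; compound 1 h, then 700 uM CuSO4 induction for 20 h at ambient temperature; inhibition read as reduced luminescence.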
PINK1 modulator = changes PINK1 expression; Potency, µM (series often up to 76.6 µM), hits mostly activators; PINK1 immunofluorescence, high-content cytometry, 24 h; 410,000 tested, 0.2% active; active = well fitted activation curve with a large enough effect; inconclusive = small, poorly fitted or top-dose-only effect; cell line not stated here; note: nearly all actives have a fitted effect of over 65% in size
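PINK1 protein, normally rapidly degraded, was detected by immunofluorescence after 24 hour compound treatment of a stable cell line. Titration data (5 concentrations) came from laser-scanning cytometry, with CCCP-treated wells as controls.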
Gal4-VP16 FLuc = Gal4-VP16 reporter inhibition counter-screen; Drosophila S2 Gal4-VP16 UAS-luciferase, luminescence, 20 h; 310,000 tested, 3.5% active; Potency, µM (doses to about 53.6 µM), hits mostly inhibitors;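 note: Gal4-VP16 expression switched on by copper sulfate through the metallothionein promoter; nearly all actives have a fitted effect of over 50% in size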
A number is an active result; - = inactive; ? = inconclusive; . = no result given; [ ] = another dose, or the depositor's remark. Unless noted, calls come from the whole dose curve; as a rule, active = well fitted curve in the direction sought with a large enough effect; inconclusive = small, poorly fitted or top-dose-only effect, or another doubt; inactive = no such curve, though single readings can be large; an effect the other way counts as inactive or inconclusive.

SMILES	Epigenetic reg	Sfp inh	ClpP mod	RORg inh	PINK1 modulator	Gal4-VP16 FLuc
CCCCCCN1C(=O)C(O)=C(C(C)=O)C1c1ccccc1[N+](=O)[O-] (stereo not drawn)	-	?	.	-	-	-
CCc1noc(C)c1C(=O)Nc1nc2ccc(F)cc2s1	.	.	.	.	-	.
Cn1cccc1/C=C1\CC(C(C)(C)C)C/C(=C\c2cccn2C)C1=O (stereo not drawn)	2.8µM	-	-	?	?	5µM
O=[N+]([O-])c1cccc(-c2cc3ccccc3[nH]2)c1	.	-	-	-	-	?
Cc1ccc(CNC(=O)c2cc3c(=O)n(Cc4cccnc4)ccc3nc2C)cc1	-	.	28µM	.	-	.
Cn1c(=O)c2c(-c3ccccc3)n(-n3cnnc3)cc2n(C)c1=O	-	-	-	18µM	-	?
Cc1ccnc(NC(=O)COc2ccccc2[N+](=O)[O-])c1	-	-	.	11µM	.	?
CCN1CCN(c2cc(C)c3cc(NC(=O)/C=C/c4ccc(C)cc4)ccc3n2)CC1	?	.	-	.	-	.
CNc1nc(Cl)nc2c1ncn2-c1ccccc1	.	.	-	.	-	.
CC(C)Cc1nc2cc(NS(=O)(=O)N(C)C)cc(C(=O)N3CCN(c4ccccc4)CC3)c2n1C	.	.	.	.	-	.
C=CCn1c(NCc2ccccc2)nc2ccccc21	-	-	-	-	-	?
COc1ccc(NS(=O)(=O)c2cc(NC(=O)c3ccco3)ccc2N2CCCCC2)cc1	-	-	-	?	-	12.6µM
Cc1ccc2cc(C)c(SCC(=O)NCc3ccco3)nc2c1	-	-	.	?	-	-
O=C(Nc1ccc(Br)cc1F)c1cc(S(=O)(=O)NCc2ccc(F)cc2)ccc1F	-	.	-	.	-	.
O=C1COc2ccc(NC(=O)c3ccccc3C(=O)O)cc2N1	.	79µM	-	-	-	-
CCOc1ccc(C(=O)Nc2cc(C)ccn2)cc1	-	-	.	8.9µM	-	10µM
O=C(NCC1Cc2cccc(-c3cnccn3)c2O1)c1ccc(F)c(Cl)c1 (stereo not drawn)	.	.	.	.	-	.
CCC(C)/C=C/C1=CC2=C(Cl)C(=O)C3(C)OC(=O)C(C(=O)C(C)C(C)O)C3C2=CO1 (stereo not drawn)	-	31.6µM	22.4µM	-	-	-
COc1ccc2[nH]c(=O)c(CN(CCc3ccccc3)C(C)=O)cc2c1	-	-	28µM	-	-	-
COC(=O)c1ccc2c(=O)[nH]c(CCl)nc2c1	-	-	.	13µM	-	-
CCNC(=S)Nc1ccc(Cl)cc1	-	-	-	8.91µM	-	-
COC(=O)CN1C(=S)N(c2ccc(Cl)cc2)C(=O)C1CC(=O)Nc1ccc(F)cc1 (stereo not drawn)	-	-	-	?	-	-
CC(=O)N(CCP(=O)(c1ccccc1)c1ccccc1)Cc1ccco1	-	-	-	-	-	-
CCOC(=O)c1c(CSC(=N)N)n(-c2ccc(Br)cc2)c2cc(Br)c(OC(C)=O)cc12	-	?	?	?	-	?
CC1CCC2C(=O)N3CCCC3C(=O)N2C1c1ccc(Br)cc1 (stereo not drawn)	-[10.1 µM]	?	.	-[10 µM]	.	-[10 µM]
SMILES	Epigenetic reg	Sfp inh	ClpP mod	RORg inh	PINK1 modulator	Gal4-VP16 FLuc
COc1ccc2[nH]c(=O)c(CN(Cc3nnnn3Cc3ccco3)C3CCCCC3)cc2c1	-	8.9µM	?	-	-	-
O=C(CCNS(=O)(=O)c1ccc2c(c1)CCN2C(=O)C1CC1)N1CCN(c2cccc(C(F)(F)F)c2)CC1	-	.	-	.	-	.
COc1ccc(-c2ncncc2-c2ccc(OC)c(OC)c2)c(O)c1	.	-	20µM	-	-	-
COc1cccc(NC(=S)NN=C2CCCCCC2)c1	?	-	.	12.6µM	-	?
Cc1c(C(=O)Nc2nc3ccccc3[nH]2)oc2ccc(Br)cc12	-	14µM	-	5.6µM	-	4.5µM
CCOc1cc(S(=O)(=O)N(Cc2ccccc2)Cc2ccccc2)c(OCC)cc1-n1cnnn1	-	-	28µM	-	-	-
O=C(Nc1nccs1)c1ccc(-c2ccc(Cl)cc2Cl)o1	-	-	-	3.5µM	-	5µM
Cc1cc(C)nc(N/N=C/c2ccc3c(c2)OCCO3)n1	-	-	.	?	-	-
Cc1cc(N2CCN(C)CC2)nc2ccc(NC(=O)Nc3ccc(Cl)cc3)cc12	-	.	-	.	-	.
CNC(=S)N=Nc1c(O)[nH]c2ccccc12	-	?	-	3.2µM	-	?
NNC(=O)c1cn2ccccc2n1	-	79µM	-	-	-	-
Oc1ccc(Br)cc1/C=N/n1c(-c2ccccc2)n[nH]c1=S	.	56µM	-	.	-	.
CC[N+](C)(C)CCN(Cc1ccc(Cl)cc1)c1ccccn1	-	-	28.2µM	-	-	-
Cc1cccc(Nc2nc(-c3ccc4c(c3)OCCO4)cs2)c1	-	-	-	-	-	-
COc1ccc2nccc(/C=C/c3ccc(N(C)C)cc3)c2c1	.	.	-	.	-	.
COC(=O)c1cc(-c2ccccc2)sc1NC(=O)CN1C(=O)c2ccccc2C1=O	-	20µM	-	-	-	-
COC(=O)[C@@H]1CCCN1C(=O)c1c(OC)cc(=O)n2c1CCN(Cc1ccc3c(c1)OCCO3)CC2	.	.	.	.	-	.
O=C(O)CC/C(=N/Nc1ncc(C(F)(F)F)cc1Cl)C(=O)O	-	-	.	13µM	-	?
Cc1cccc(-c2nnc(SCCC(=O)N3CCOCC3)o2)c1	-	-	-	?	-	7.1µM
Cc1ccc(N=CNc2ccc(C)cc2C)c(C)c1	-	-	.	-	-	-
Cc1cccc(/C=N/NC(=O)c2c(-c3ccccc3)noc2C)c1O	.	-	-	3.98µM	-	6.31µM
COc1cc(NC(=O)c2cc(Cl)ccc2Cl)ccc1NC(=O)c1cc2ccccc2o1	?	.	28µM	.	-	.
COCCn1nnnc1SCC(=O)c1ccccc1	-	50.1µM	-	-	-	-
COC(=O)CCC(NC(=O)OCc1ccccc1)C(=O)NC(CC(C)C)C(=O)OC (stereo not drawn)	-	-	-	-	-	-
C/C(=N\NC(=S)Nc1ccc(F)cc1)C1CC1	-	45µM	-	?	-	?
SMILES	Epigenetic reg	Sfp inh	ClpP mod	RORg inh	PINK1 modulator	Gal4-VP16 FLuc
COc1ccc(C)cc1N(C(=O)c1ccc(C#N)cc1)C1=NC(C)(C)CS1	.	-	-	-	-	-
COC(=O)CNC(=S)NC(=O)c1ccc(C(C)(C)C)cc1	-	-	-	6.3µM	-	-[10 µM]
CC/C(=C\c1ccc(C(=O)OC)cc1)c1cc(OC)cc2oc3ccccc3c12	.	.	-	.	.	.
CCOC(=O)C1=C(C)N(c2ccc(Cl)cc2)C(=O)NC1c1cccc([N+](=O)[O-])c1 (stereo not drawn)	-	-	-	?	-	-
CC(NC(=O)c1ccco1)c1nnc2n1CCN(Cc1ccc(N(C)C)cc1)CC2 (stereo not drawn)	.	.	.	.	-	.
O=C(COc1ccccc1Cl)N(Cc1cccc(F)c1)C1CCS(=O)(=O)C1 (stereo not drawn)	-	.	-	.	-	.
Cc1ccc(Nc2cc(C)nc3nnnn23)cc1	-	-	-	-	-	-
CCn1c(COc2ccccc2C)nnc1SCC(=O)CC(=O)Nc1ccccc1	-	-	-	7.1µM	-	?
Cc1ccc(S(=O)(=O)NCC(=O)N/N=C/c2ccccc2O)cc1	-	-	.	5.6µM	-	?

Source: PubChem (National Center for Advancing Translational Sciences (NCATS))
